# Source: PubChem BioAssay (NCATS)
# “And” between values parts separate entries of the source, which are not always exact repeats. Equal values may be shown once. Results filed as inconclusive are left out. Where a call stands in place of a potency, no number is given. Values without a mark were called inactive. The source made the active and inactive calls. Calls come from the whole dose curve; as a rule, active = well fitted curve in the direction sought with a large enough effect; inconclusive = small, poorly fitted or top-dose-only effect, or another doubt; inactive = no such curve, though single readings can be large; an effect the other way counts as inactive or inconclusive. Residues, ends and D or L forms follow the SMILES beside them.
# Legend:
# [1] = target: Cellular tumor antigen p53 (Homo sapiens) (UniProt P04637); test: Primary qHTS for small molecule compounds that upregulate eGFP-tagged delta133p53alpha (in N-terminal) cells. (AID 2060322); conditions: NCI-H358 eGFP-delta133p53alpha fluorescence, 24 h; activation: active compounds read high; note: nearly all actives have a fitted effect of over 75% in size; for activation: series mostly up to about 56 µM
# How it was run: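 NCI-H358 cells pre-induced 24 h with 10 ng/ml doxycycline to express N-terminal eGFP-delta133p53alpha, then dosed 24 h at 37C without doxycycline; fixed, Hoechst-stained, GFP intensity by laser scanning cytometry, normalized to DMSO (0%) and 57.5 uM 5-azacytidine (100%).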
# [2] = BET inhibitor-based combinations targeting novel dependencies in MECOM-rearranged (r) AML: SET-2 cell line (AID 2202231); conditions: SET-2 AML cells viability, CellTiter-Glo luminescence, 48 h; viability: active compounds read low, concentration not given here; note: nearly all actives have a fitted effect of over 35% in size
# How it was run: (§1)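 Cells were plated at 500 per well and exposed to an 11-point dose series of each drug for 48 hr. Viability was measured by CellTiter-Glo luminescence, normalized to DMSO and empty-well controls, and summarized as AUC and per-cell-line Z-AUC.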
# [3] = BET inhibitor-based combinations targeting novel dependencies in MECOM-rearranged (r) AML: OCI-AML3 cell line (AID 2202232); conditions: Potency: OCI-AML3 viability; note: nearly all actives have a fitted effect of over 35% in size
# How it was run: as §1
# [4] = BET inhibitor-based combinations targeting novel dependencies in MECOM-rearranged (r) AML: MV-4-11 cell line (AID 2202233); note: nearly all actives have a fitted effect of over 45% in size
# How it was run: (§2)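 Activity is given as area under the curve and as Z-AUC, mean-centred within each cell line. It comes from 11-point dose curves normalized to DMSO and empty wells. CellTiter-Glo luminescence was read after 48 hr drug exposure of 500 cells/well.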
# [5] = BET inhibitor-based combinations targeting novel dependencies in MECOM-rearranged (r) AML: HNT-34 cell line (AID 2202234); note: nearly all actives have a fitted effect of over 35% in size
# How it was run: as §2
# [6] = BET inhibitor-based combinations targeting novel dependencies in MECOM-rearranged (r) AML: UCSD-AML1 cell line (AID 2202235); note: nearly all actives have a fitted effect of over 40% in size
# How it was run: as §2
# [7] = BET inhibitor-based combinations targeting novel dependencies in MECOM-rearranged (r) AML: AML-191 cell line (AID 2202236; note: nearly all actives have a fitted effect of over 35% in size)
# How it was run: as §1
# [8] = BET inhibitor-based combinations targeting novel dependencies in MECOM-rearranged (r) AML: AML-194 cell line (AID 2202237; note: nearly all actives have a fitted effect of over 40% in size)
# How it was run: as §1
# Potency is the fitted concentration of half-maximal effect.
# Cellular tumor antigen p53 (Homo sapiens), sequence (P04637 whole entry, looked up): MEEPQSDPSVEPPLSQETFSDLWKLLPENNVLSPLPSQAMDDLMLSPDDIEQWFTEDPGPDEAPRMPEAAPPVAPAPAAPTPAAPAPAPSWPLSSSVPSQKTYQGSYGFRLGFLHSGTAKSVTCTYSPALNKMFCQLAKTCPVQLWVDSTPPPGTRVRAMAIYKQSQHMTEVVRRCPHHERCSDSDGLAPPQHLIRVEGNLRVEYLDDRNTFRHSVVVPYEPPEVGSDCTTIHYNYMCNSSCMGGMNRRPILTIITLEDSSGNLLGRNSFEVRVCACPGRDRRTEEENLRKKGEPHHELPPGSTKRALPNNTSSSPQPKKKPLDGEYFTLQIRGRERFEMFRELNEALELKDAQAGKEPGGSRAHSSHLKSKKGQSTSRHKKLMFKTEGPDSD
Structure (SMILES),activation [1],viability [2] [%],Potency [3],Potency [4],Potency [5],Potency [6],Potency [7],Potency [8],Potency [2],Potency [1]
CCCN[C@H]1CCc2nc(N)sc2C1,9.21% and 7.7%,116,inactive,0.934 µM (active),inactive,inactive,inactive,inactive,–,–
CC(C)[C@H](N)C(=O)OCCOCn1cnc2c(=O)[nH]c(N)nc21,-14.1% and 18.6%,92.3,inactive,inactive,inactive,inactive,inactive,inactive,–,–
Cc1cc2cc3c(C)cc(=O)oc3c(C)c2o1,-5.86% and 16.7%,111,inactive,inactive,inactive,inactive,–,inactive,–,–
O=C(CN1C(=O)C2(CCCC2)NC[C@H]1c1cc(F)cc(F)c1)Nc1ccc2c(c1)C[C@@]1(C2)C(=O)Nc2ncccc21,22.6%,98.8,inactive,inactive,inactive,inactive,–,inactive,–,–
Cc1ccsc1C(=CCCN1CCC[C@@H](C(=O)O)C1)c1sccc1C,-19.8%,112,0.468 µM (active),inactive,inactive,inactive,–,inactive,–,–
COC(=O)[C@H](Cc1ccccc1)NC(=O)[C@@H](N)CC(=O)O (H-Asp-Phe-OMe),-35.6% and -14.3%,112,inactive,inactive,inactive,inactive,inactive,inactive,–,–
CC(=O)[C@H]1CC[C@H]2[C@@H]3CC=C4C[C@@H](O)CC[C@]4(C)[C@H]3CC[C@]12C,-3.95% and -16.2%,112,inactive,inactive,inactive,inactive,inactive,inactive,–,–
Cc1cnc(Nc2ccc(N3CCN(C)CC3)cc2)nc1Nc1cccc(S(=O)(=O)NC(C)(C)C)c1,28.8%,–,5.25 µM (active),0.662 µM (active),0.833 µM (active),1.86 µM (active),2.63 µM (active),2.95 µM (active),2.63 µM (active),–
C[Se]CCC(N)C(=O)O (centres undefined),-7.89%,105,inactive,inactive,inactive,inactive,inactive,inactive,–,–
C#C[C@]1(O)CC[C@H]2[C@@H]3CCc4cc(OC)ccc4[C@H]3CC[C@@]21C,-5.08%,117,inactive,inactive,inactive,inactive,–,inactive,–,–
CCOCC(O)COc1ccc(NC(=O)CC[S+](C)C)cc1 (centres undefined),-1.78%,62.2,inactive,inactive,inactive,inactive,–,inactive,–,–
Cc1cn([C@@H]2C[C@@H](O)[C@H](CO)O2)c(=O)[nH]c1=O,-12.7%,103,inactive,inactive,inactive,inactive,inactive,inactive,–,–
N#Cc1cc(NC(=O)Nc2nnc(-c3ccncc3)s2)ccc1-c1cn[nH]c1,-26.3%,111,inactive,inactive,inactive,inactive,–,inactive,–,–
O=C(O)c1cn(-c2ccc(F)cc2)c2cc(N3CCNCC3)c(F)cc2c1=O,-9.7%,96.6,inactive,inactive,inactive,inactive,inactive,inactive,–,–
COc1c(C)c2c(c(O)c1C/C=C(\C)CCC(=O)OCCN1CCOCC1)C(=O)OC2,-10.7%,–,1.32 µM (active),0.662 µM (active),–,1.18 µM (active),1.32 µM (active),–,1.32 µM (active),–
NCCCC(O)(P(=O)(O)O)P(=O)(O)O,36.7% and -7.88%,114,inactive,inactive,inactive,–,inactive,inactive,–,–
COc1cc(NC(=O)c2ccc(-c3ccc(Cl)cc3)o2)cc(OC)c1,1.2%,110,inactive,inactive,inactive,–,inactive,inactive,–,–
CC(C)C[C@H](NC(=O)CNC(=O)c1cc(Cl)ccc1Cl)B1OC(=O)CC(CC(=O)O)(C(=O)O)O1 (some centres undefined),–,–,0.132 µM (active),0.132 µM (active),–,0.166 µM (active),0.166 µM (active),0.186 µM (active),0.118 µM (active),9.68 µM (active)
CNC(=O)Nc1ccc(-c2nc(N3CC4CCC(C3)O4)c3cnn(C4CCC5(CC4)OCCO5)c3n2)cc1,8.27%,–,0.105 µM (active),0.166 µM (active),–,0.0295 µM (active),0.0295 µM (active),–,0.263 µM (active),–
